# Measured values published in PubChem BioAssay AID1332 (Southern Research Institute, 2008).
# Among all 1,100 compounds or so, about 170 (15%) were called active. The rule behind the calls is not given here. These entries were drawn from the full list.
# Assay: Confirmatory growth inhibition assay, mycobacterium tuberculosis h37rv, with cytotoxicity (AID 1332);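 for CC50: Vero cells exposed to compounds for 72 hours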;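 for IC50: bacteria incubated 7 days before adding Alamar blue readout reagent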
# Settings: M. tuberculosis H37Rv growth inhibition; CC50: measured here: Vero cell cytotoxicity; IC50: measured here: IC50 H37Rv replicates
Compound,IC50 [µg/mL],outcome,CC50 [µg/mL]
COc1ccc2c(c1)N(C[C@H](C)CN(C)C)c1ccccc1S2,> 20,inactive,> 6
CC(=O)N(CC(C)C(=O)O)c1c(I)cc(I)c(N)c1I (stereo unspecified),> 20,inactive,–
CN1CCC(=C2c3ccccc3CCc3sccc32)CC1,> 20,inactive,> 6
O=C(O)c1cccnc1,> 20,inactive,–
C[N+]1(C)CCC[C@H]1C(=O)[O-],> 20,inactive,–
CC1=CC(=O)C2=C(C)C[C@H](O)[C@@H]3[C@H](OC(=O)[C@H]3C)[C@@H]12,> 20,inactive,–
CC1(C)S[C@@H]2[C@H](NC(=O)C(C(=O)O)c3ccsc3)C(=O)N2[C@H]1C(=O)O (stereo partly specified),> 20,inactive,–
CC[C@H]1CN2CCc3cc(OC)c(OC)cc3[C@@H]2C[C@@H]1C[C@H]1NCCc2cc(O)c(OC)cc21,> 20,inactive,< 0.023
Nc1ccc(S(N)(=O)=O)cc1,> 20,inactive,–
c1ccc(CNc2ncnc3nc[nH]c23)cc1,> 20,inactive,–
COc1cc(C(=O)OCCCN2CCCN(CCCOC(=O)c3cc(OC)c(OC)c(OC)c3)CC2)cc(OC)c1OC,> 20,inactive,–
O=C1C(CCS(=O)c2ccccc2)C(=O)N(c2ccccc2)N1c1ccccc1 (stereo unspecified),> 20,inactive,–
C[C@H]1[C@H]2CC[C@H]3[C@@H]4CC=C5C[C@@H](N(C)C)CC[C@]5(C)[C@H]4CC[C@]23CN1C,> 20,inactive,–
C[C@H]1O[C@@H](OC2CC[C@]3(C=O)[C@H]4CC[C@]5(C)[C@@H](C6=CC(=O)OC6)CC[C@]5(O)[C@@H]4CC[C@]3(O)C2)C[C@H](O)[C@@H]1O (stereo partly specified),> 20,inactive,2.54
O=C(O)C1CCCNC1 (stereo unspecified),> 20,inactive,–
Fc1ccc([C@@H]2CCNC[C@H]2COc2ccc3c(c2)OCO3)cc1,13.1,active,4.88
CC[C@H]1OC(=O)[C@H](C)[C@@H](O[C@H]2C[C@@](C)(OC)[C@@H](O)[C@H](C)O2)[C@H](C)[C@@H](O[C@@H]2O[C@H](C)C[C@H](N(C)C)[C@H]2O)[C@](C)(O)C[C@@H](C)[C@@H]2N[C@@H](COCCOC)O[C@H]([C@H]2C)[C@]1(C)O,1.33,active,–
CC(N)CCCC(C)(C)O (stereo unspecified),> 20,inactive,–
C[C@]12C=CC(=O)C=C1CC[C@@H]1[C@@H]2[C@@H](O)C[C@@]2(C)[C@H]1CC[C@]2(O)C(=O)CO,> 20,inactive,–
CC[C@H]1OC(=O)[C@H](C)[C@@H](O[C@H]2C[C@@](C)(OC)[C@@H](O)[C@H](C)O2)[C@H](C)[C@@H](O[C@@H]2O[C@H](C)C[C@H](N(C)C)[C@H]2O)[C@](C)(O)C[C@@H](C)C(=O)[C@H](C)[C@@H](O)[C@]1(C)O,1.7,active,–
CC[N+](CC)(CC(=O)Nc1c(C)cccc1C)Cc1ccccc1,> 20,inactive,–

Compound,IC50 [µg/mL],outcome,CC50 [µg/mL]
CCC(=O)OCC(=O)C1(OC(=O)CC)[C@H](C)C[C@H]2[C@H]3[C@H]([C@@H](O)C[C@@]21C)[C@@]1(C)C=CC(=O)C=C1C[C@H]3Cl (stereo partly specified),> 20,inactive,–
Clc1ccc(C(OCCN2CCCCC2)c2ccccc2)cc1 (stereo unspecified),> 20,inactive,> 6
NC(=O)N/N=C/c1ccc([N+](=O)[O-])o1,11.5,active,> 6
C[C@@H]1CC[C@@]2(NC1)O[C@H]1C[C@H]3[C@@H]4CC=C5C[C@@H](O)CC[C@]5(C)[C@H]4CC[C@]3(C)[C@H]1[C@@H]2C,> 20,inactive,–
CCN1C[C@]2(COC)CC[C@H](OC)[C@@]34C1[C@]1(OCO[C@@]15C[C@H](OC)[C@H]1C[C@@H]3[C@@H]5[C@H]1OC)[C@@H](O)[C@H]24,> 20,inactive,–
C[C@@H]1O[C@@H](O[C@H]2[C@H](Oc3cc(O)c4c(c3)O[C@H](c3ccc(O)cc3)CC4=O)O[C@H](CO)[C@@H](O)[C@@H]2O)[C@H](O)[C@H](O)[C@H]1O,> 20,inactive,–
Cn1cnc([N+](=O)[O-])c1Sc1ncnc2nc[nH]c12,13.1,active,> 6
C[C@]12CC[C@@H]3c4ccc(O)cc4CC[C@H]3[C@@H]1C[C@@H](O)[C@@H]2O,> 20,inactive,–
CN1CCC(=C2c3ccccc3C=Cc3ccccc32)CC1,> 18.3,active,> 6
CC(C)(Sc1cc(C(C)(C)C)c(O)c(C(C)(C)C)c1)Sc1cc(C(C)(C)C)c(O)c(C(C)(C)C)c1,> 20,inactive,–
CC(C)(C)NCC(O)COc1cccc2c1CCC(=O)N2 (stereo unspecified),> 20,inactive,–
CCn1cc(C(=O)O)c(=O)c2cc3c(cc21)OCO3,> 20,inactive,–
CN(C)CCOC(c1ccccc1)c1ccccc1,> 20,inactive,–
COc1cc(N)c(Cl)cc1C(=O)NC1CCN(Cc2ccccc2)CC1,> 20,inactive,–
COc1ccc(C(=O)c2ccccc2O)c(O)c1,> 20,inactive,–
NC[C@@H]1O[C@H](O[C@H]2[C@@H](O)[C@H](O[C@@H]3[C@@H](O)[C@H](N)C[C@H](N)[C@H]3OC3O[C@H](CO)[C@@H](O)[C@H](O)[C@H]3N)O[C@@H]2CO)[C@H](N)[C@@H](O)[C@@H]1O (stereo partly specified),19.8,active,–
CC(=O)[C@H]1CC[C@H]2[C@@H]3C=CC4=CC(=O)CC[C@@]4(C)[C@@H]3CC[C@]12C,> 20,inactive,–
CC(C)(C)NCC(O)COc1ccccc1C1CCCC1 (stereo unspecified),> 20,inactive,–
CC(=O)Nc1cc2ccccc2oc1=O,> 20,inactive,–
CN1CCC(=C2c3ccccc3Sc3ccccc32)CC1,18,active,–
